Data on 113 molecules can be found in PubChem BioAssay AID488969 (Vanderbilt High Throughput Screening Facility, 2010).

The full ranking holds about 110,000 compounds; the median of “z-score” is about -0.1, and the highest 2% start at about 2. Many of the other results were omitted from the sample, so the highest values are more common in it than they were. Active and inactive are the calls of the source.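 Rule for the calls: active = z-score in the third read window above 3 or below -3; inactive = the rest.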

In this test the target is Metabotropic glutamate receptor 8 (Rattus norvegicus) (UniProt P70579). The test is described as follows: mGluR8 Gi/Go-coupled signaling modulation – cell-based, rat, thallium flux, HTS, primary screen (AID 488969). Particulars: HEK293 rat mGluR8, GIRK (G protein-gated inwardly rectifying potassium channel) thallium flux, FluoZin2; at 10 µM; stronger effect = higher value; submaximal glutamate (EC20) added with thallium.
Sequence of Metabotropic glutamate receptor 8 (Rattus norvegicus) (P70579 whole entry, looked up): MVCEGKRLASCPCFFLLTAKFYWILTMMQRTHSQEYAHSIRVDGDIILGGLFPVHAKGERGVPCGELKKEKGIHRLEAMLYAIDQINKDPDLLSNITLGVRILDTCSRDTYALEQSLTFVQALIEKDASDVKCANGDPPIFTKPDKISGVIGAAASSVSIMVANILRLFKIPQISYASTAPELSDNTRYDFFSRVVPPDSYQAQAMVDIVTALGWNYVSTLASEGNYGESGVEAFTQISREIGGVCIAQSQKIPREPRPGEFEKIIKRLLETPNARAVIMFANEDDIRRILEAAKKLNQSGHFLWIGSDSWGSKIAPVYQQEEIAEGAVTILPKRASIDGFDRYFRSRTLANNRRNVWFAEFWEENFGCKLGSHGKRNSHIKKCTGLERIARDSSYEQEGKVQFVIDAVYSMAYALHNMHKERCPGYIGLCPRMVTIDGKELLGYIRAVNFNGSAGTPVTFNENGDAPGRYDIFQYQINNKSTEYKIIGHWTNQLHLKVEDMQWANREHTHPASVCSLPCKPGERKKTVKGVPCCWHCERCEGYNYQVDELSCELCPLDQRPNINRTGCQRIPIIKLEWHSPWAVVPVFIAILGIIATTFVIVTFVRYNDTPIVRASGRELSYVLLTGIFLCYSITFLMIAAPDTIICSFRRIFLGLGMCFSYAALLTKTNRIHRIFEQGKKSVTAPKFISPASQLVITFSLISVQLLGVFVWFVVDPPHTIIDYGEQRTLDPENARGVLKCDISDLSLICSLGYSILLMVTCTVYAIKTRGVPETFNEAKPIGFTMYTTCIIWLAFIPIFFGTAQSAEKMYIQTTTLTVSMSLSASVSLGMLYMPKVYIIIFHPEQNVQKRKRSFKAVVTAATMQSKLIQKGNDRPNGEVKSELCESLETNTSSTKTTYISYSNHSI
On to `CN(C)CCCN1C(=O)c2oc3ccccc3c(=O)c2C1c1cccs1` (stereo not drawn), for which the z-score stood at 2.78. To `Cc1ccc(OC(=S)Nc2ccc(O)cc2)cc1` belongs 0.0849; to `CCN=c1scc(-c2ccco2)n1/N=C/c1ccc(O)cc1`, 6.24 (active); to `CCc1cc2c(=O)c(-c3cnn(-c4ccccc4)c3)c(C)oc2cc1OCC(=O)Nc1ccc(F)c(F)c1`, 0.0216. In the case of `CC(C)n1c(O)c(N=NC(=O)c2ccccc2NS(=O)(=O)c2cccs2)c2ccccc21` it was -0.411; in that of `O=C(CN1C(=O)c2cccc3cccc(c23)C1=O)N1CCN(c2ccccn2)CC1`, 8.64 (active). To `CC(=O)Nc1ccc(NC(=O)COC(=O)Cc2cccs2)cc1` belongs -0.0463.

In turn, `CN1CCC(C2(O)c3ccccc3CSc3sccc32)CC1` (stereo not drawn) yielded a z-score of 2.02. Consider `CCOc1ccc(/C=C/C(=O)Nc2ccc(N3CCOCC3)cc2)cc1`, for which the z-score is -0.494. In the case of `Cc1ccc(C)c(NC(=O)CCC(=O)NNC(=O)c2cccc([N+](=O)[O-])c2)c1` it was 0.265; in that of `O=C(COC(=O)[C@H](Cc1c[nH]c2ccccc12)NC(=O)c1ccc(Cl)cc1)Nc1ccc2c(c1)OCO2`, 0.558; in that of `Cc1cc(NC(=O)c2ccc(S(=O)(=O)N3CCCC3)cc2)nc2c1c(=O)oc1ccccc12`, 0.442. To `Nc1nc2ccc(-c3nc4ccccc4o3)cc2s1` belongs -0.112. To `COc1ccc(N/C(C)=C2/C(=O)C(=O)N(CCO)C2c2ccc(Br)cc2)cc1` (stereo not drawn) belongs 5.05 (active).

`COc1ccccc1N1CCN(C(CNC(=O)c2ccco2)c2cccnc2)CC1` (stereo not drawn): the z-score was 1.2.

`CCOC(=O)CC1ON(C)C(=O)N1c1ccc([N+](=O)[O-])cc1` (stereo not drawn): the z-score stood at 0.0464. To `CCCC(=O)Nc1c(-c2ccc(OC)cc2)c(=O)c2ccccc2n1C` belongs -0.253; to `CN(C)C(=O)CN(c1ccc(F)c(Cl)c1)S(C)(=O)=O`, 0.00105. In the case of `CCC1(C)OCC(Cn2c3ccccc3c3ccccc32)O1` (stereo not drawn), the z-score is 3.89 (active). In the case of `O=C(Nc1cccc2ccccc12)N1CCN(c2ccccc2)CC1` it was -0.177; in that of `CCCNC(=O)C1CCN(S(=O)(=O)c2ccc(-c3nn[nH]n3)cc2)CC1`, -0.171; in that of `O=C(CSc1nnc(Cc2ccccc2)n1-c1ccc(F)cc1)N1CCOCC1`, 0.477. Take `Cc1ccccc1NC1C=CS(=O)(=O)C1` (stereo not drawn): the z-score was -0.358. In the case of `c1coc(-c2nnc(NC3=NCCC3)o2)c1` it was 1.08. In the case of `O=S(=O)(c1cccc(C(F)(F)F)c1)N1CCC(c2cc(-c3cccc4ccccc34)n[nH]2)CC1` it was 1.58; in that of `O=C1c2ccccc2C(=O)N1CCn1c(=O)oc2ccccc21`, 1.56.

The molecule `CCOC(=O)c1[nH]cnc1C(=O)Nc1ccncc1` yielded a z-score of 0.161.

`COc1ccccc1NCC(=O)N/N=C(\C)c1ccc(Br)s1` came in with a z-score of -0.279. Molecule `CCc1ccc(-c2nn(-c3ccccc3)cc2C2SCC(=O)N2Cc2ccco2)cc1` (stereo not drawn) yielded a z-score of -0.102. Turning to `CCOc1ccc2nc(SCc3ccccc3C#N)sc2c1`, the z-score is -0.141. In the case of `Cc1ccccc1C(=O)NNC(=S)NC(=O)c1ccc(Cl)cc1Cl` it was 4.35 (active). On to `O=C(CCn1cccc1)NCc1ccc2c(c1)OCO2`, for which the z-score is -0.423. In turn, `Fc1ccc(NC(=S)NCc2ccccc2Cl)cc1` yielded a z-score of 1.74. In the case of `COc1ccc(-c2nsc(SCC(=O)Nc3ccc4c(c3)OCO4)n2)cc1` it was -0.142.

As for `Cc1cc2c(cc1C)NC(=O)CC(C(F)(F)C(F)(F)C(F)(F)F)=N2`, the z-score was -0.139. To `CCCC(=O)NC(=S)Nc1ccccc1C(=O)OC` belongs 0.0764; to `Cc1cccc(C(=O)NCC2CCCO2)c1` (stereo not drawn), 2.21; to `CSc1nnc(-c2cc(-c3ccc(C)cc3)nc3ccccc23)o1`, -0.0721. To `Cc1cc(N2CCN(c3ccccc3)CC2)nc(NCc2ccccc2)n1` belongs 3. To `O=C(CNC(=S)NC(=O)c1ccc(Cl)cc1)c1ccccc1` belongs 1.87; to `O=C(CN1C(=O)c2cccc3cccc1c23)Nc1ccc(S(=O)(=O)N2CCOCC2)cc1`, -0.376; to `COc1ccc(CCNC(=O)c2cc(-c3ccccc3)on2)cc1OC`, 0.914.

In turn, `COc1ccc(CCNC(=O)CCSc2nc(-c3ccco3)cc(C(F)(F)F)n2)cc1OC` returned a z-score of -2.59. To `Cc1cc(C)cc(N(CC(=O)O)S(=O)(=O)c2c(C)noc2C)c1` belongs -0.132.

Regarding `COc1ccccc1NC(=O)NCc1ccc2c(c1)OCO2`, the z-score came out at 0.532. For the molecule `Cc1cc2ccccc2c(=O)n1CC(=O)NCC1COc2ccccc2O1` (stereo not drawn), the z-score is 0.0188. As to `O=C(COc1ccccc1)NC(=S)Nc1cccc([N+](=O)[O-])c1`, the z-score is 11.8 (active). To `O=C(O)CCC(=O)Nc1ccc(N2CCCCC2)c(C(=O)O)c1` belongs 0.0405; to `CCn1c(=O)c(-c2ccccc2)c(O)c2ccccc21`, 1.28; to `COc1ccc(-c2nc3c(c(=O)n(C)c(=O)n3C)n2CC2CC(c3ccccc3)=NO2)cc1OC` (stereo not drawn), 2.08. In the case of `OC(CCN1CCOCC1)(c1ccc(Cl)cc1)C1CCCCC1` (stereo not drawn) it was -0.807; in that of `CCCOC(=O)c1ccc(NC(=O)c2ccc(Br)o2)cc1`, -0.692; in that of `CC1Oc2ccccc2C=C1/C=N/NC(=O)c1ccccc1O` (stereo not drawn), 0.0521. The molecule `Cc1c(CCOC(=O)CC23CC4CC(CC(C4)C2)C3)sc[n+]1Cc1ccccc1` showed a z-score of 0.256. The molecule `Cn1nnnc1SCc1nnc(-c2ccc(Cl)cc2)o1` registered a z-score of 2.68. `CC1=C(Sc2ccccn2)C(=O)NC(C)(C)C1` gave a z-score of 0.338. To `O=C1/C(=C/c2ccc(F)cc2)SC(=S)N1Nc1ncc(C(F)(F)F)cc1Cl` belongs 0.426. Consider `CCN1CCN(C(=O)CN2C(=O)c3cccc4cccc2c34)CC1`, for which the z-score was -0.191.

Consider `CCS(=O)CCSC(=N)N` (stereo not drawn), for which the z-score was -0.0992.

In turn, `CCOC(=O)c1nnn(CC(=O)Nc2cccc(Cl)c2C)c1C(=O)OCC` came in with a z-score of 2.12. `O=C1CC(N2CCC(O)(c3ccc(Cl)cc3)CC2)C(=O)N1` (stereo not drawn) gave a z-score of 0.198. In the case of `OC(COc1ccccc1)Cn1c2ccccc2c2ccccc21` (stereo not drawn) it was -0.0732; in that of `CCc1cc(C(=O)NNC(=S)NCc2ccccc2)cs1`, 0.0336; in that of `CCOc1cc(-c2cc(-c3ccc(C)cc3)nc(N)c2C#N)ccc1O`, -0.244. For `Cn1cc(C(=O)Nc2cccc(F)c2)cn1`, the z-score was 0.0603. With `CC(C)C(=O)Nc1ccc(NC(=O)c2cc3ccccc3o2)cc1`, the z-score was -0.885. In the case of `O=c1c2ccccc2c(-c2ccccc2)nn1Cc1ccc(Cl)cc1` it was -0.152; in that of `Cc1noc(C)c1C(=O)N1CCN(C(=O)c2sc3cc(Cl)ccc3c2Cl)CC1`, -0.676; in that of `Cc1cccc(CSc2cccc3cccnc23)c1`, 8.5 (active). In the case of `CC1(C)CN=C(N2CCN(c3ncnc4sc5c(c34)CCCC5)CC2)S1` it was 5.02 (active); in that of `O=C(C(Cc1ccccc1)N1C(=O)C2C3C=CC(C3)C2C1=O)N1CCCCC1` (stereo not drawn), -0.174.

The molecule `CC(C)C(c1nnnn1C1CCCC1)N(C)C1CCCCC1` (stereo not drawn) had a z-score of -0.559. Molecule `CCCCN(Cc1ccccc1)S(=O)(=O)c1cc(Br)cc2c1N(C(C)=O)C(C)C2` (stereo not drawn) returned a z-score of 2.82. To `C/C(=N\NC(=O)COc1ccccc1F)c1cc2ccccc2o1` belongs -0.0133. To `COc1cc2nc(CN3C(=O)c4ccccc4C3=O)oc(=O)c2cc1OC` belongs -0.733; to `COc1ccc(OCC(=O)N/N=C(\C)c2ccc(-n3ccnc3)cc2)cc1`, -0.334; to `COCCn1c(C)cc(C(=O)CN2C(=O)NC3(CCCCCCC3)C2=O)c1C`, 0.319.

The molecule `NC(=O)c1ccccc1OCC(=O)NC12CC3CC(CC(C3)C1)C2` came in with a z-score of -0.0638. In the case of `COC(=O)c1ccc(NS(=O)(=O)c2ccc(SC)cc2)cc1` it was 5.24 (active); in that of `CCOc1ccccc1CN(Cc1ccco1)S(=O)(=O)c1ccc(-n2cnnn2)c(OC)c1`, 0.115; in that of `COCCCn1c(SCc2nnc(-c3ccccc3)o2)nc2sc3c(c2c1=O)CCC3`, -0.256.

`COc1ccc(/C=C2\SC(=O)NC2=S)cc1OC` gave a z-score of 2.05. In the case of `Cc1ccc(S(=O)(=O)NCCC(=O)NC2CCCC2)cc1` it was 0.757; in that of `COc1ccccc1OCc1ccc(C(=O)Nc2ccccc2F)cc1`, -0.156. In the case of `O=C(CSc1ccccc1)NCCSCc1ccccc1` it was -0.635; in that of `COC(=O)N/N=C/c1cc(C)n(-c2cccc3ccccc23)c1C`, 0.0823; in that of `O=C(NC1CCCCC1)C12CC3CC(C1)CC(n1cncn1)(C3)C2`, -0.163.

`O=C(Nc1ccc2[nH]c(=S)sc2c1)c1ccccc1`: the z-score was 11.9 (active). For the molecule `O=C(Nc1ccc(O)c(-c2nc3ccccc3o2)c1)C1(c2ccc(Br)cc2)CCCC1`, the z-score was -0.297. Consider `Cc1cc(C)n(-c2nc(NCC3CCCO3)c3c4c(sc3n2)COC(C)(C)C4)n1` (stereo not drawn), for which the z-score is -2.

Take `CCOC(=O)c1c(NC(=S)Nc2ccccc2)sc2c1CCN(CCc1ccccc1)C2`: the z-score is 0.012. As to `O=C1NC(=S)/C(=C\c2ccc(-c3ccccc3Cl)o2)S1`, the z-score was 3.83 (active). To `CCOc1ccc(-c2noc(COC)n2)cc1OC` belongs -0.328. For `COc1cccc2sc(Nc3nc4ccc(NC(C)=O)cc4s3)nc12`, the z-score was -0.147. In turn, `CCn1c(COc2ccccc2C)nc2ccccc21` gave a z-score of -1.56. In the case of `O=C(Cc1csc(Nc2nc(=S)[nH]c3ccccc23)n1)NCc1cccc(Cl)c1` it was 6.85 (active). In the case of `COc1cc(CNCCc2c[nH]c3ccccc23)ccc1OCc1ccc(F)cc1` it was 3.41 (active); in that of `Cc1ccc(C2(CC(=O)N3CCCC3)CCOC(C(C)C)C2)cc1` (stereo not drawn), -0.0604. To `CCN(CC)CCCNC(=O)c1cc(-c2ccc(O)cc2)on1` belongs 0.686; to `COc1ccccc1NC(=O)c1cc(Cl)ccc1NC(=O)c1ccco1`, 0.52.

With `Cc1ccc(NC(=O)CN(C)C(=O)CCOc2ccccc2C)cc1`, the z-score was determined as 1.66. In the case of `CCCC1S/C(=N/N=C/c2ccc(C)cc2)N(Cc2ccc(OC)cc2)C1=O` (stereo not drawn) it was 0.151. In the case of `CCOc1[nH]n(-c2ccc(Cl)cc2)c(=O)c1C=Nc1ccc(C)cc1` it was -0.176; in that of `CCc1ccc(-c2nc(-c3ccncc3)no2)cc1`, 2.31. In the case of `CC1(C)CC(=O)c2c(noc2-c2ccccc2)C1` it was 3.63 (active). The molecule `O=C(CSc1nccc2ccccc12)N1CCN(c2ccccn2)CC1` had a z-score of -1.6.

`COc1ccccc1NC(=O)CNC(=O)c1ccccc1C` returned a z-score of 0.371. To `Cc1nc2ccc(NS(=O)(=O)c3ccc(C)c(C)c3)cc2s1` belongs -0.187; to `CC(CCc1ccccc1)NC(=O)C(Cc1ccccc1)NS(=O)(=O)c1cccs1` (stereo not drawn), -0.446; to `COc1ccc(N(C)S(=O)(=O)c2c(C)[nH]c(=O)[nH]c2=O)cc1`, 0.02. In the case of `COc1ccc(-c2noc(-c3ccccc3Cl)n2)cc1OC` it was -0.738. With `O=C(c1ccccc1)c1ccc(OCCCN2CCCCC2)cc1`, the z-score amounted to 1.54.

Consider `CCc1c(C)n([O-])c2c([n+]1=O)CCC2`, for which the z-score is 0.305.
